# TDP1 cell noCPT: qHTS for Inhibitors of human tyrosyl-DNA phosphodiesterase 1 (TDP1): qHTS in cells in absence of CPT. DT40 Tdp1-/- hTDP1 cells, no CPT, ATP luminescence, 48 h. Potency, µM (highest dose often 46.2 µM), for the others: top-dose activity change, negative = growth inhibition, actives largely listed as inhibitors. 420,000 compounds, 15% hits; further: potency means the concentration at half of the fitted maximal effect; on the % scale 0 is the no-effect control and ±100 the full control effect; nearly all actives have a fitted effect of over 55% in size
#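 Chicken DT40 Tdp1-/- cells stably complemented with human TDP1 were seeded at 400 cells/well with DMSO in place of 20 nM camptothecin. After compound pinning, cells grew at least 48 hr at 37 °C; viability read by CellTiter-Glo luminescence.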
# DT40 TDP1 CPT: growth inhibition of DT40 Tdp1-/-;hTDP1 cells with camptothecin (screen for TDP1 inhibitors); AID 686979; chicken DT40 Tdp1-/-;hTDP1 cells + 20 nM CPT, ATP luminescence, 48 h; 420,000 compounds, 12% hits; Potency, µM (series often up to 46.2 µM), for the others: top-dose activity change, negative = growth inhibition, usual class: inhibitors; further: potency means the concentration at half of the fitted maximal effect; on the % scale 0 is the no-effect control and ±100 the full control effect; nearly all actives have a fitted effect of over 55% in size
#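 Chicken DT40 Tdp1-/- cells complemented with human TDP1, 400 cells/well, exposed to compounds plus 20 nM camptothecin for at least 48 h at 37 C; viability read as ATP content by CellTiter-Glo luminescence.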
# HepG2 tox: HepG2 cytotoxicity, counter-screen for TGF-b inhibitors; HepG2 CAGA-GFP viability, ATP luminescence, 18 h; Potency, µM (titrated, usually from 46.1 µM), for the others: top-dose activity change, negative = cytotoxicity, actives largely listed as cytotoxic; 410,000 compounds, 0.76% hits; AID 588856; further: potency means the concentration at half of the fitted maximal effect
#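 CellTiter-Glo luminescence gave cytotoxicity after 18 hours at 37 degrees C. The cells were HepG2 CAGA-GFP in 1% FBS DMEM, stimulated with 500 pg/mL TGF-beta after compound addition. %Activity was normalised to no-cell wells (complete cell-killing) and DMSO (no toxicity), and curves were fitted and classified.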
# S-ASM inh: blocks human secretory acid sphingomyelinase. AID 504937. P17405. 340,000 compounds, 0.006% hits. placental ASM, HMU-PC fluorogenic substrate, 60 min. Potency, µM (top dose mostly 57.5 µM), without a hit: at the highest dose activity change, negative = inhibition, hits mostly inhibitors; further: potency means the concentration at half of the fitted maximal effect
# Target sequence (P17405 47-631 limits assumed): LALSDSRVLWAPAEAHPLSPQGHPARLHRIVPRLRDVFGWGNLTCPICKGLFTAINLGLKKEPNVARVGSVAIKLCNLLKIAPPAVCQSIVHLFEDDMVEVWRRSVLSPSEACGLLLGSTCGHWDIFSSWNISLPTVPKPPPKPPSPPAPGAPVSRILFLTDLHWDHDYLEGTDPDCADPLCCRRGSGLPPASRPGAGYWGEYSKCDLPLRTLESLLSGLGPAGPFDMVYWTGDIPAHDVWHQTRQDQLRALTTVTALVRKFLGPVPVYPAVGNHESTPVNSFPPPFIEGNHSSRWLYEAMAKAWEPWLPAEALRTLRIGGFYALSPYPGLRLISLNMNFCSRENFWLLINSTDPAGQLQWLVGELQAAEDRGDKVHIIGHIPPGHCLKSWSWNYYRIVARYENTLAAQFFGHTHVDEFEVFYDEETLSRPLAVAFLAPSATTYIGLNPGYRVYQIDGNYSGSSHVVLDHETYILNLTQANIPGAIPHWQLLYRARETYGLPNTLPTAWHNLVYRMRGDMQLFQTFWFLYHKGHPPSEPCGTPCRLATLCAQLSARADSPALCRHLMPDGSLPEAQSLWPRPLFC
#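 Steps: dispense placental human ASM, pin compound, wait 10 min at room temperature, add HMU-PC0 substrate at 9 uM final, incubate 60 min at 37 °C, add stop solution raising pH to 10, read fluorescence.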
# TGFb SMAD3 inh: blocks TGF-b signaling. HepG2 CAGA-GFP TGF-b/SMAD3 reporter, GFP fluorescence, 18 h; TGF-beta stimulated, 500 pg/mL final. Potency, µM (highest dose often 46.1 µM), inactives show top-dose activity, negative = inhibition, most hits filed as inhibitors. 410,000 compounds, 1.2% hits. AID 588855; further: potency means the concentration at half of the fitted maximal effect; on the % scale 0 is the no-effect control and ±100 the full control effect; nearly all actives have a fitted effect of over 65% in size
#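 TGF-beta reporter screen: HEPG2 CAGA-GFP, 1% FBS, 500 pg/mL TGF-beta final, 18 h; per-cell GFP summed per well; curves fitted and categorized by class.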
# IL-1B inflam inh: blocks inflammasome-driven IL-1 beta release; THP-1 LPS/ATP IL-1B secretion, AlphaLISA, 16 h; hits give low values; activity change, % at 57.5 µM; 360,000 compounds, 4.7% hits; in the data active means activity change below about -50%; inconclusive means mostly about -30% to -49%; further: on the % scale 0 is the no-effect control and ±100 the full control effect
#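 THP-1 cells pretreated 1 hr with compounds (up to 57.5 uM final), then stimulated with LPS (250 ng/mL final) plus ATP (1.25 mM final); secreted IL-1B measured by AlphaLISA after 16 hr, decreased signal indicating inhibition.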
# Numbers without * were called inactive; ? = inconclusive; nt = not tested or not shown. An excerpt weighted towards active compounds, which were near 19% of everything screened. Unless noted, the call rests on the fitted dose curve; in most records, active means well fitted curve in the direction sought with a large enough effect; inconclusive means small, poorly fitted or top-dose-only effect, or another doubt; inactive means no such curve, though single readings can be large; an effect the other way counts as inactive or inconclusive.
SMILES,TDP1 cell noCPT,DT40 TDP1 CPT,HepG2 tox,S-ASM inh,TGFb SMAD3 inh,IL-1B inflam inh
O=C(Nc1ccc2c(c1)OCO2)Nc1ccccc1F,5.8µM*,9.2µM*,-54.4%,-3.5%,-8.9%,?
COc1cc(=O)n2c(c1C(=O)NC(C)c1ccco1)CCN(C(=O)c1[nH]c(C)cc1C)CC2 (stereo unspecified),0.1%,3.4%,nt,nt,nt,nt
COc1ccc(-c2csc3ncnc(Nc4ccc(O)cc4)c23)cc1,?,?,-8.3%,5.5%,-10.9%,0.0
O=C(COc1ccc(C(=O)c2ccc(F)cc2)cc1)Nc1cccc(S(=O)(=O)N2CCOCC2)c1,11.6µM*,23.1µM*,5.1%,-15.5%,?,?
CCOc1ccc(NC2c3ccccc3C(=O)N2Cc2ccc3c(c2)OCO3)cc1 (stereo unspecified),16.4µM*,?,-48.4%,-17.7%,-23.2%,-26.9
CC1OC(n2cc(F)c(=O)[nH]c2=O)C(O)C1O (stereo unspecified),3.66µM*,6.51µM*,nt,nt,nt,nt
CC(=O)c1cccc(NC(=O)c2nc3ccccc3nc2N2CCCCC2)c1,?,?,-22.7%,nt,17.3%,nt
N#Cc1c(NC(=S)NC(=O)c2ccccc2)sc2c1CCC2,?,18.4µM*,-7.5%,-1.4%,-28.6%,0.0
O=C1CC(c2cccc(Cl)c2)Cc2nc(N3CCN(c4ccccc4)CC3)ncc21 (stereo unspecified),-4.3%,-3.4%,12.0%,-3.1%,4.7%,9.4
O=S(=O)(Nc1ccc(N=Nc2ccccc2)cc1)c1ccccc1,?,?,-36.7%,?,?,-87.8*
CC(C)n1cnc(S(=O)(=O)N2CCCC(C(=O)NCc3ccccc3Cl)C2)c1 (stereo unspecified),-21.0%,-23.6%,-25.9%,nt,-19.3%,nt
N/C(Cc1ccc([N+](=O)[O-])cc1)=N\OC(=O)c1ccc2ccccc2c1,?,9.2µM*,-31.3%,-14.1%,23.4%,3.5
COc1ccc(OC)c(S(=O)(=O)NCc2ccccn2)c1,-2.4%,-1.9%,0.5%,3.0%,-1.1%,-1.6
COc1ccc(-c2nc3cnc(N4CCNCC4)nc3n(CCc3ccccc3)c2=O)cc1,20.6µM*,?,nt,nt,nt,nt
CCCCCCN1C2=NCCN2c2ccccc21,?,?,-19.0%,1.3%,-0.4%,-20.9
COc1ccc(Cl)cc1NC(=O)CCS(=O)(=O)c1cccc2nonc12,?,?,-30.3%,nt,0.0%,nt
CC(C)NC(=O)CCCOc1ccc(Cl)cc1Cl,-9.8%,-9.8%,-8.8%,4.7%,-0.7%,-7.1
COc1ccccc1Oc1nc2c(c(=O)n(C)c(=O)n2C)n1Cc1cccc(Br)c1,?,?,-29.6%,nt,?,nt
CSc1ccc(NC(=O)Nc2ccccc2C(N)=O)cc1,?,13µM*,-35.2%,6.8%,-1.1%,0.0
CCn1c(C)nnc1SCC(=O)Nc1ccc(OC)cc1,-16.4%,-11.1%,6.31µM*,nt,-5.5%,0.5
COc1ccc(N(C)S(=O)(=O)c2cccc3cccnc23)c(OC)c1,18.4µM*,?,-1.9%,-1.5%,?,22.2
COc1ccccc1-c1nn2c(=O)cc(CN3CCN(C(=O)/C=C/c4ccccc4)CC3)nc2s1,23.1µM*,?,-0.6%,nt,?,nt
CC1=CC(C)(C)N2C(=O)C3(SCC(=O)N3c3ccc(O)cc3)c3cc(C)cc1c32 (stereo unspecified),-0.7%,-5.3%,-17.0%,-1.0%,-14.5%,36.0
Cc1ccc(C(C(=O)Nc2ccc(C(C)C)cc2)N(C)C(=O)c2ccc(=O)[nH]c2)cc1 (stereo unspecified),18.4µM*,-10.3%,-35.0%,-0.4%,-13.3%,-14.7
OCCNCCCOc1ccc(Cl)cc1Br,29.1µM*,?,-61.5%,-1.1%,12.0%,-10.9
SMILES,TDP1 cell noCPT,DT40 TDP1 CPT,HepG2 tox,S-ASM inh,TGFb SMAD3 inh,IL-1B inflam inh
CC(C)(C)c1ccc(C(=O)N2CCC2(C)C(=O)NCc2cccc3ccccc23)cc1 (stereo unspecified),-95.8%,18.4µM*,-37.8%,nt,?,0.0
COc1cc2c(cc1OC)CN(C1CCCN(Cc3cc(Cl)ccc3O)C1)CC2 (stereo unspecified),?,16.4µM*,-27.1%,65.3%,-28.1%,-0.2
C=C(C)COc1ccc(-c2[nH]ncc2Oc2ccc(OC)cc2)c(O)c1,?,?,-95.8%,-3.0%,?,-14.4
CCCCN(C=O)c1c(CC)nc2ccc(C(=O)N3CCN(C(=O)c4ccco4)CC3)cn12,-9.2%,-23.1%,-13.4%,nt,-25.5%,-25.9
COC(=O)c1[nH]c2c(c1C)C(=O)CC(c1cccs1)C2 (stereo unspecified),0.82µM*,0.731µM*,-13.9%,-4.7%,?,20.0
Brc1cccc(CNCCCN2CCOCC2)c1,?,23.1µM*,-0.8%,2.4%,-12.1%,32.2
COc1ccc(Cl)cc1NC(=S)NNC(=O)C1(C)CC1(Cl)Cl (stereo unspecified),?,4.0%,-42.3%,0.0%,20µM*,?
COc1cccc2c1OC1(C)CC2NC(=O)N1c1cccc(C(=O)N2CCN(c3ccccc3)CC2)c1 (stereo unspecified),?,?,8.7%,1.9%,3.1%,0.0
